# Reference: PubChem BioAssay AID2315 (National Center for Advancing Translational Sciences (NCATS), 2010)
# Where “and” joins values, the source holds several entries; their conditions need not be identical. Identical values can stand only once. The whole screen tested about 290,000 compounds, of which about 27,000 (9.3%) were called active. Shown is part of a subset that was picked to be rich in actives. Values without a mark were called inactive. Rule as the data show it: active = inhibition mostly above about 28% (no sharp cut-off); inactive = mostly below about 43%.
# Experiment: A qHTS for Small Molecule Inhibitors of Shiga Toxin; also: 0% is about no effect
# Settings: Vero cells, Shiga toxin protein synthesis inhibition reporter; at 38.7 µM, stronger effect = higher value
row,Structure (SMILES),inhibition
1,CCOC(=O)c1cc(Sc2ccccc2N)cc(C(=O)OCC)n1,-2.59%
2,OCCC(O)CO (centres undefined),-8.78% and 20.3% and 19.5%
3,COc1ccc(OC)c(/C=C/C(=O)OCC(=O)Nc2ccc3c(c2)OCCO3)c1,-11%
4,CCOc1ccc(OCc2ccc(C(=O)N(C)c3ccccc3)o2)cc1,13%
5,COC(=O)c1sc(NC(=O)c2csc3c2CCCC3)nc1C,76.1% (active)
6,Cc1ccc2occ(/C=N/NC(=O)c3ccccc3C)c(=O)c2c1,9.81%
7,Cn1c(SCC(=O)N2CCCC2)nnc1-c1ccc2c(c1)OCO2,38.6%
8,COc1ccc(-c2noc(CCCC(=O)NC3CCCC3)n2)cc1OC,-6.44%
9,Cc1n[nH]c(=O)n1-c1ccc(Oc2ccccc2)cc1,32% (active)
10,Cc1cc(C)cc(NC(=O)NC2CCCCCCC2)c1,14.2%
11,Cc1ccc(COc2ccc(/C=N/NC(=O)CN3CCCCC3)cc2)cc1,87.5% (active)
12,CCOC(=O)/C(C#N)=C/c1ccc(N2CCCCC2)cc1,111% (active)
13,CC(C)C(=O)Nc1ccc2oc(=O)ccc2c1,31%
14,COc1cccc(NC(=S)NCc2ccccn2)c1,60.7% (active)
15,O=C(CCC1CCCN(C(=O)Cc2ccc(F)cc2)C1)N1CCN(c2ccccn2)CC1 (centres undefined),-2.14%
16,COc1ccc(CNC(=O)C(c2ccc(O)cc2)N(Cc2ccco2)C(=O)c2snc(C(N)=O)c2N)cc1 (centres undefined),-11.7%
17,COc1cc(/C=N/NC(=O)Cc2ccccc2)cc(OC)c1OC,-8.46%
18,CCc1ccc(NC(=O)COC(=O)c2cccs2)cc1,51.4% (active)
19,CCOc1ccc(CN2CCN(CCCc3ccccc3)C(CCO)C2)cc1 (centres undefined),1.09%
20,CCC(=O)N1c2ccc(S(=O)(=O)NCc3ccco3)cc2CC1C (centres undefined),12.8%
21,CCn1c(SCC(=O)Nc2ccc3c(c2)OCCO3)nnc1-c1ccncc1,24.3%
22,CC(=O)c1sc(NC(=O)CCCOc2ccccc2C)nc1C,-15.8%
23,COc1cc(C(=O)OCC(=O)NC(C)CCc2ccccc2)cc(OC)c1OC (centres undefined),-9.96%
24,CC(NS(=O)(=O)c1ccc(OCC(=O)N2CCCC2)cc1)c1ccccc1 (centres undefined),-8.81%
25,C/C(CC(=O)NC(C)(C)C)=N\NC(=O)c1ccco1,70.6% (active)
26,CCCCN(CCCC)CCCNC(=O)CN1C(=O)COc2ccc(S(=O)(=O)N3CCC(C)CC3)cc21,-6.42%
27,O=C(c1cccnc1)N1CCN(S(=O)(=O)c2cccs2)CC1,-10.5%
28,O=[N+]([O-])c1ccccc1NCc1ccccc1Cl,8.89%
29,CCOC(=O)c1sc(NC(=O)CSc2nc(O)c(Cc3ccccc3)c(=O)[nH]2)nc1C,107%
